{"source": "PubChem BioAssay AID2733", "about": "(National Center for Advancing Translational Sciences (NCATS), 2010)", "note": "Inconclusive results are not listed. Unmarked numbers belong to inactive results. Activity calls are given as the source filed them. Calls come from the whole dose curve; as a rule, active = well fitted inhibition curve with a large enough effect; inconclusive = small, poorly fitted or top-dose-only effect; inactive = flat fitted curve, though single readings scatter.", "data": [{"assay": "High Content Assay for Compounds that inhibit the Assembly of the Perinucleolar Compartment: PC3M Cytotoxicity", "conditions": "PC3M cells, ATPLite luminescence viability, 24 h; series mostly up to 46.1 µM; activity change, negative = cytotoxicity: at the top concentration", "description": "High Content Assay for Compounds that inhibit the Assembly of the Perinucleolar Compartment\nNIH Chemical Genomics Center [NCGC]\nNIH Molecular Libraries Probe Centers Network [MLPCN]\nAssay Submitter (PI): Sui Huang, Northwestern University, Feinberg School of Medicine, Cell and Molecular Biology, Chicago, Illinois.\nThe perinucleolar compartment (PNC) is a non-membrane-bound nuclear subdomain that is associated with but structurally distinct from the nucleolus. The PNC is a heritable trait, in which the number of PNCs per cell in daughter cells often mimics that of their mother cells. The PNC is heterogeneous in shape, is stable through interphase, disassembles during mitosis, and reassembles in early G1. The PNC is concentrated with newly synthesized RNA polymerase III (pol III) RNAs (MRP RNA, RNAse P H1 RNA, hY RNAs[hY1, 2, 5], Alu RNA, and SRP [7SL] RNA) and RNA binding proteins (nucleolin, PTB, CUG-BP, KSRP, Raver1, Raver2, and Rod).\nExtensive in vitro studies have shown that the PNC is unique to tumor cells and preferentially forms in tumor cells derived from solid tissues. Examination of cancer cell lines from various origins and malignant capacities has shown that PNC prevalence correlates with the malignancy of tumors and has the potential to be developed as a pan-cancer prognostic marker.\nAlthough the PNC is associated with a DNA locus and a handful of components have been identified, much remains to be investigated regarding the structure and function of the PNC and its mechanistic link to cancer. We have previously shown that PNC prevalence reduction is a valid strategy to identify compounds that can be used to study the structure and function of the PNC. It is necessary, however, to create a screening platform that is able to test a large number of compounds in an automated fashion. Here we report the development and robustness of an automated whole-cell phenotypic image-based screening assay that is capable of identifying such compounds.\nWe conducted a followup assay to measure the effect of the lead candidates on cell health by measuring ATP levels (ATPLite). The highly metastatic PC3M-GFP reporter cell line was used in this study.\n1. Cells at a density of 75-90% confluency in T175 flasks were harvested using 7 ml TrypLE Express cell dissociation reagent. After dissociation (5 minutes room temperature incubation) 10 ml of complete media was added to the TrypLE/cell suspension. The liquid was transferred to a 50 ml Conical tube and cells were pelleted at 1000 RPM for 5 min. Supernatant was removed and cells were resuspended to a final density of 150-200 cells/ul in complete media.\n2. Cells were plated in 5 ul volume (2000 cells/well) into 1536 well White solid bottom plates and allowed to recover and adhere at 37 C in a humidified 5% CO2 incubator for 4 hours.\n3. After 4 hour incubation, compound libraries (23 nl of 12.5 uM in columns 5-48) were transferred to the plates in duplicate using a 1536 well pintool. Camptothecin positive control (59 uM final) was added to column 2 and 1:3 dilutions of camptothecin was added to column 3. DMSO negative controls were present in columns 1 and 4.\n4. After a 24 hour incubation in the 37 C incubator, all wells were treated with 3 ul of ATPLite reagent using a multidrop combi dispenser (ThermoFisher). Bubbles that formed during dispensing were removed by spinning the plates for 1 minutre at 1500 RPM on a table top centrifuge.\n5. Luminescencent signal was detected on a Viewlux CCD based imager (PerkinElmer) with a clear filter and a 30 second integration time.\nThe PC3M cell line stably expressing the PTB-GFP was provided by Sui Huang of Northwestern University. The media and cell culture reagents were purchased from Invitrogen (Carlsbad, CA), ATPLite came from PerkinElmer.", "units": {"activity change, negative = cytotoxicity": "%"}, "values": [{"molecule": "CN(C)c1ccc(N=Nc2ccccc2C(=O)OCC(=O)NC2CCCC2)cc1", "activity change, negative = cytotoxicity": -11.2}, {"molecule": "Cc1ccc(NC2=C/C(=N/S(=O)(=O)c3cccs3)c3ccccc3C2=O)cc1", "Potency": "14.1 µM (active)"}, {"molecule": "C=CCN=c1scc(-c2ccccc2)n1/N=C/c1ccccn1", "Potency": "14.1 µM (active)"}, {"molecule": "COc1ccc(-c2csc(NC(=O)c3ccc(OCC(=O)N4CCOCC4)c(OC)c3)n2)cc1", "activity change, negative = cytotoxicity": -19.6}, {"molecule": "Cc1ccc(-n2cc(-c3ccccc3)c3c(NN4CCOCC4)ncnc32)cc1", "activity change, negative = cytotoxicity": -0.717}, {"molecule": "CCCSc1cc(N2CCN(C)CC2)nc(-c2ccc(OC)cc2)n1", "activity change, negative = cytotoxicity": -2.66}, {"molecule": "Cc1cc(SC(C)C(=O)Nc2ncc(Cl)cc2Cl)nc2ccccc12", "note": "(stereo not given)", "Potency": "11.2 µM (active)"}, {"molecule": "Cc1cc(C)c(S(=O)(=O)/N=C2/C=C(Sc3ncn[nH]3)C(=O)c3ccccc32)cc1C", "Potency": "14.1 µM (active)"}, {"molecule": "O=C(N/N=C\\c1ccc([N+](=O)[O-])s1)c1cncc(Br)c1", "Potency": "25.1 µM (active)"}, {"molecule": "COc1ccc(-c2nc(NC(=O)c3n[nH]c(=O)c4ccccc34)sc2C)cc1", "Potency": "7.08 µM (active)"}, {"molecule": "CCCCN(C(=O)Nc1ccc(Cl)cc1)C1CCN(C(C)=O)CC1", "activity change, negative = cytotoxicity": -17.1}, {"molecule": "O=C(Nc1cccnc1)c1cccs1", "activity change, negative = cytotoxicity": 13.2}, {"molecule": "CCOC(=O)CSc1nc2c(sc3ccc([N+](=O)[O-])cc32)c(=O)n1Cc1ccco1", "activity change, negative = cytotoxicity": 8.39}, {"molecule": "COC(=O)C1=C(C)N(c2ccc(Br)cc2)C(=O)/C1=C\\c1ccco1", "activity change, negative = cytotoxicity": -9.56}, {"molecule": "COC(=O)c1ccc(CSc2ccccc2C)o1", "activity change, negative = cytotoxicity": 11.2}, {"molecule": "O=C(N/N=C/c1cc(Cl)ccc1O)C(=O)Nc1ccccc1OC(F)(F)C(F)F", "Potency": "14.1 µM (active)"}, {"molecule": "COc1ccccc1NC1=C(N2CCCCC2)C(=O)c2ccccc2C1=O", "Potency": "7.94 µM (active)"}, {"molecule": "O=C1C(=Cc2cccs2)C(=O)c2ccccc21", "activity change, negative = cytotoxicity": -11.4}, {"molecule": "Cc1ccccc1C(=O)NNC(=S)Nc1cccc(C(F)(F)F)c1", "activity change, negative = cytotoxicity": -7.03}, {"molecule": "Nc1ccc2c(c1)C(=O)C(=O)c1ccccc1-2", "Potency": "22.4 µM (active)"}, {"molecule": "CNC1=C(N(C(C)=O)c2ccc(Br)cc2)C(=O)c2ccccc2C1=O", "Potency": "8.91 µM (active)"}, {"molecule": "Cc1cccc(C)c1Nc1c(-c2ccc(N3CCOCC3)cc2)nc2ncccn12", "activity change, negative = cytotoxicity": -2.92}, {"molecule": "Cc1cc[n+](C2=C([O-])c3ccccc3C(=O)/C2=N\\S(=O)(=O)c2cccs2)cc1C", "Potency": "25.1 µM (active)"}, {"molecule": "COc1ccc(-c2cc(C#N)nc(N3CCN(C)CC3)n2)cc1", "activity change, negative = cytotoxicity": -4.37}, {"molecule": "O=C(N/N=C/c1cc2c3c(c1O)CCCN3CCC2)c1ccccc1O", "Potency": "3.16 µM (active)"}, {"molecule": "COc1cc(/C=N/NC(=O)c2ccc(CSc3nc4ccccc4[nH]3)cc2)cc(OC)c1OC", "activity change, negative = cytotoxicity": -25}, {"molecule": "O=C(N/N=C/c1ccccc1O)c1cccc(C(F)(F)F)c1", "Potency": "10 µM (active)"}, {"molecule": "CCc1ccc(S(=O)(=O)/N=C2/C=C(Sc3ncn[nH]3)C(=O)c3ccccc32)cc1", "Potency": "35.5 µM (active)"}, {"molecule": "O=C(N/N=C/c1c(O)ccc2ccccc12)c1cccc(C(F)(F)F)c1", "Potency": "8.91 µM (active)"}, {"molecule": "CC(=O)N(C)C1=C(N2CCOCC2)C(=O)c2ccccc2C1=O", "Potency": "15.8 µM (active)"}, {"molecule": "O=c1[nH]cnc2c1C(c1ccccc1[N+](=O)[O-])c1c(nc[nH]c1=O)O2", "activity change, negative = cytotoxicity": 7.92}, {"molecule": "CN1c2ccccc2C(C)(C)C12CC(c1ccc(Cl)c(S(=O)(=O)N3CCCC3)c1)=NO2", "note": "(stereo not given)", "Potency": "3.98 µM (active)"}, {"molecule": "CC(=O)Nc1cccc(Oc2ncnc3scc(-c4ccc(C)cc4)c23)c1", "activity change, negative = cytotoxicity": -9.47}, {"molecule": "Cc1ccc(Cl)cc1N(CC(=O)N1CCCCCC1)S(C)(=O)=O", "activity change, negative = cytotoxicity": -19}, {"molecule": "O=[N+]([O-])c1cc(/C=N/Nc2nc3ccccc3[nH]2)c(O)cc1O", "Potency": "7.94 µM (active)"}, {"molecule": "O=C1C(=O)c2ccc(-c3ccccc3)cc2-c2ccccc21", "Potency": "15.8 µM (active)"}, {"molecule": "COc1cc(C(=O)Oc2ccccc2/C=N/NC(=O)c2ccc(Cl)cc2)cc(OC)c1OC", "Potency": "11.2 µM (active)"}, {"molecule": "O=C(COC(=O)Cc1ccsc1)NCC1CCCCC1", "activity change, negative = cytotoxicity": 1.89}, {"molecule": "Cc1cc(C(=O)Cn2nnc3ccccc3c2=O)c(C)n1-c1ccccc1F", "Potency": "7.94 µM (active)"}, {"molecule": "O=S(=O)(Nc1cc(Sc2cccc3cccnc23)c(O)c2ccccc12)c1ccc(F)cc1", "Potency": "15.8 µM (active)"}]}]}
